Experimental data as given in PubChem BioAssay AID504465 (National Center for Advancing Translational Sciences (NCATS), 2011).
Hit rate of the full screen: of about 2,100 compounds, about 210 (10%) were called active. Roughly 53% stayed inconclusive and do not appear here. Calls come from the whole dose curve; as a rule, active = well fitted inhibition curve with a large enough effect; inconclusive = small, poorly fitted or top-dose-only effect, or effect the other way; inactive = no such curve, though single readings can be large or run the other way. Some of the results follow.

Test: IN Cell qHTS Assay for Inhibitors of the mTORC1 Signaling Pathway in MEF (Tsc2-/-, p53-/-) Cells: Sytravon; note: nearly all actives have a fitted effect of over 60% in size
Details: phospho-rpS6 immunofluorescence, 24 h; series mostly up to 38.3 µM
Summary of the method: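 Immunofluorescence of rpS6 phosphorylation (Ser235/236) in mouse embryonic fibroblasts lacking Tsc2 and p53, after 24 h compound exposure; Hoechst-normalized signal imaged, each well scored as % active cells relative to rapamycin (7.5 nM) and DMSO controls.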
Potency is the fitted concentration of half-maximal effect.

Potency, active:
CCCCS(=O)(=O)c1oc(-c2ccc(F)cc2)nc1S(=O)(=O)c1ccc(C)cc1 6.56 µM
O=C(Nc1ccc2oc(-c3ccc4ccccc4c3)nc2c1)c1cc(Br)ccc1Cl 16.5 µM
COc1ccc(-c2n[nH]c3c2C(c2ccc(O)cc2)N(c2ccc(Br)cc2)C3=O)cc1 (stereo not given) 11.7 µM
COc1ccc(C(=O)Nc2ccc3oc(-c4ccc5ccccc5c4)nc3c2)cc1Br 13.1 µM
CCC(C)S(=O)(=O)c1oc(-c2ccc(F)cc2)nc1S(=O)(=O)c1ccc(F)cc1 (stereo not given) 1.04 µM
CCN(CC)CCn1c(=N)n(CC(O)COc2ccccc2C)c2ccccc21 (stereo not given) 5.85 µM
CN(c1ccccc1)S(=O)(=O)c1ccc(NC(=O)c2nc(S(C)(=O)=O)ncc2Cl)cc1 0.736 µM
COc1ccccc1N1CCN(C(=O)c2cnc(N3CCCCC3)c3ccccc23)CC1 5.85 µM
Cc1ccccc1S(=O)Cc1ccc(C(=O)N2CCN(c3cccc(C)c3C)CC2)o1 (stereo not given) 3.69 µM
CCOc1ccc(-n2nc3ccc(NC(=O)c4ccc(-c5cccc(Cl)c5)o4)cc3n2)cc1 13.1 µM
CCCC(=O)Nc1nnc(SCc2cc(=O)c3ccc(C)cc3[nH]2)s1 3.69 µM
COc1ccc2nc(NC(=O)c3nc(S(=O)(=O)Cc4ccccc4)ncc3Cl)sc2c1 5.85 µM
CCCCOc1ccc(CN2C(=O)C(=O)c3cc(Br)cc(C)c32)cc1OC 5.85 µM
CCN1CCN(c2cc(C)c3cc(NC(=O)/C=C/c4ccc(C)cc4)ccc3n2)CC1 5.21 µM
CCOc1ccc(Nc2nc(Nc3ccc(OCC)cc3)nc(N3CCOCC3)n2)cc1 0.826 µM
CCCCc1ccc(C(=O)Nc2ccc3nc(N4CCN(CC)CC4)cc(C)c3c2)cc1 2.61 µM
COc1ccc(Nc2nc(Nc3ccc(OC)cc3OC)nc(N3CCOCC3)n2)c(OC)c1 1.31 µM
COc1ccc(NC(=O)c2ccc3c(c2)c(C)c(C)n3Cc2ccc(F)cc2)cc1 10.4 µM
Cc1ccc(CNC(=O)Cn2c(SCC(=O)Nc3ccc(F)cc3)nc3ccccc32)cc1 5.21 µM
COc1ccc(-c2nc(CN3CCC(C(=O)NCCCN4CCN(c5ccccc5F)CC4)CC3)c(C)o2)cc1OC 13.1 µM

Potency, inactive:
COc1ccc2ncc3c(-c4ccc(C)c(C)c4)nn(CC(=O)Nc4ccccc4)c3c2c1
COc1cccc(OCc2nc3ccccc3n2CCOc2ccc(C)cc2)c1
CC1CCCCN1CCCNC(=O)c1cc(Sc2cccc(Cl)c2)nc2ccccc12 (stereo not given)
O=C(Nc1ccc(F)cc1F)N1CCN(c2ccc(Cl)c(Cl)c2)CC1
CCc1ccccc1NC(=O)CSc1nnc(COc2ccccc2Cl)o1
Cc1ccc(-c2nc3scc(CCNC(=O)c4cccc(Br)c4)n3n2)cc1
Cc1ccc(-n2ncc(C(=O)NCc3cccs3)c2C2CCN(C(=O)OC(C)(C)C)CC2)cc1C
CCOc1cc(CNc2ccc(O)cc2)cc(Cl)c1OCc1ccccc1
COc1cccc(-c2noc(CCCC(=O)NCc3ccco3)n2)c1
Clc1cccc(-n2ncc3c(NC4CCCCC4)ncnc32)c1
COc1ccc(S(=O)(=O)NC2(C(F)(F)F)NC(=O)N(CCc3ccc(OC)c(OC)c3)C2=O)cc1 (stereo not given)
COc1cc(NS(=O)(=O)c2cc(Br)cc3c2N(C(=O)C2CC2)CC3)cc(OC)c1
COc1ccc(NC(=O)c2c(NCc3ccc(C)o3)sc3c2CCC(C)C3)c(OC)c1 (stereo not given)
CC(Sc1nc2c([nH]c3ccccc32)c(=O)n1-c1ccccc1)c1ccccc1 (stereo not given)
Cc1cc(=O)n(CC(=O)N2CCN(c3ccccc3F)CC2)c2c1c(C)nn2C
CC1=C(c2ccc(C)c(C)c2)S(=O)(=O)N(Cc2ccc(C(=O)Nc3cc(F)ccc3F)cc2)C1=O
Cc1scc(CN2CCN(c3ccccc3F)CC2)c1C
CCC(C(=O)Nc1ccc(C)c(Cl)c1)n1c(=O)c(-c2ccccc2NC(C)=O)nc2ccccc21 (stereo not given)
COc1cccc(C(=O)CC2(O)C(=O)N(Cc3ccccc3)c3ccccc32)c1 (stereo not given)
Cc1cc(C)cc(NS(=O)(=O)c2ccc(-c3cc(C)no3)cc2)c1
CCCN(C(=O)Cn1ncc2c([nH]c3ccc(C)cc32)c1=O)c1ccccc1C
Cc1cccc(C)c1NC(=O)c1cc(S(=O)(=O)N2CCCc3ccccc32)ccc1F
C=CCc1cccc2cc(-c3nc4ccc(C)cc4[nH]3)c(=O)oc12
COc1cccc(NC(=O)Nc2ccc3nc(N4CCN(C)CC4)cc(C)c3c2)c1
COc1ccccc1CNC(=O)C(=O)NCC(c1cccnc1)N1CCN(c2ccc(F)cc2)CC1 (stereo not given)
Cc1ccc2c(CNCCc3ccc(Cl)cc3)c(C(=O)O)n(Cc3ccc(F)cc3)c2c1
COCc1oc2ccc(NS(=O)(=O)c3ccc(C)cc3)cc2c1C(=O)OC
O=C(Nc1ccc(F)c(Cl)c1)c1cc(S(=O)(=O)N2CCCc3ccccc32)ccc1F
CSc1ccccc1NC(=O)CCS(=O)(=O)c1nc(-c2cccs2)cc(C(F)(F)F)n1
CCSc1nc2ccccc2c(OCc2cc(C(=O)OC)ccc2OC)c1C(=O)OC
Cc1cc(C)cc(NC(=O)C(=O)NCC(c2ccc3c(c2)OCO3)N2CCN(C)CC2)c1 (stereo not given)
COC(=O)c1c(C)oc2ccc(N(C(=O)c3ccncc3)S(=O)(=O)c3cc(C)ccc3C)cc12
CN(C)CCNC(=O)c1ccc(-n2c(-c3ccccc3)cc3c2CCCCC3)cc1
CCOc1ccc(OCC)c(NC(=O)C(NS(=O)(=O)c2cccs2)c2ccccc2)c1 (stereo not given)
COc1ccc(N2CCN(CC(O)COc3ccc(C)c(C)c3)CC2)cc1 (stereo not given)
COC(=O)c1c(NC(=O)c2ccc(S(=O)(=O)N3CCCCC3)cc2)sc2c1CCN(C)C2
Cc1ccc(-c2nn3c(=O)cc(CN4CCN(C(=O)Nc5cc(Cl)ccc5C)CC4)nc3s2)cc1
Cc1ccc(S(=O)(=O)Nc2cccc(-c3ccc(N4CCC(C)CC4)nn3)c2)s1
Cc1cc(C)c(NC(=O)c2cc(S(=O)(=O)NCCC3=CCCCC3)ccc2F)c(C)c1
Cc1cc(Cl)ccc1NC(=O)C1CCCN1S(=O)(=O)c1ccc2c(c1)CCCC(=O)N2 (stereo not given)
COc1ccc(OC)c(NC(=O)Cn2c(=O)n(Cc3ccccc3)c(=O)c3ccccc32)c1
CCn1c2c(c(=O)n3ncc(C(=O)N4CCN(c5ccc(Cl)cc5)CC4)c13)CN(Cc1ccc(OC)cc1)CC2
CCCCN(C)CCNC(=O)Cn1ncc2c3ccccc3n(CCC)c2c1=O
Cc1ccc(NC(=O)Cn2c(=O)c(CNc3ccccc3)cc3cc4c(cc32)OCCO4)cc1
Cc1ccc(CNC(=O)CCCCCn2c(=O)c3sccc3n(CC(=O)Nc3ccc(C)c(F)c3)c2=O)cc1
COc1ccc(-c2nc(SCC(=O)Nc3c(C)cc(C)cc3C)n[nH]2)cc1
CC(CNC(=O)c1ccc2nc(CCc3ccccc3)oc2c1)c1ccccc1 (stereo not given)
Cc1cccc(-c2nc3cc(NC(=O)Cc4ccc(Cl)cc4)ccc3o2)c1
Cn1cc(-c2cc3n(n2)CCC(=O)N3CC(=O)NCc2ccc(Cl)cc2)c2ccccc21
Cc1cc2c(cc1C)NC(CC(=O)Nc1ccccc1)C(=O)N2 (stereo not given)
COC(=O)c1sc2cccc(F)c2c1S(=O)(=O)N1CCN(c2cccc(OC)c2)CC1
CCC(C)NC(=O)CSc1nc2cc3c(cc2c(=O)n1CCCC(=O)NCCc1ccc(OC)c(OC)c1)OCO3 (stereo not given)
CCSc1ncc(Cl)c(C(=O)Nc2ccc(S(=O)(=O)N3CCCCC3CC)cc2)n1 (stereo not given)
COc1cccc(CNC(=O)C2Cc3cc(S(=O)(=O)N4CCCCCC4)ccc3N2C(C)=O)c1 (stereo not given)
CCOCc1cc(CN2CCN(c3cccc(C(F)(F)F)c3)CC2)c(O)c2ncccc12
O=C(CCn1cnc2onc(-c3ccc(F)cc3)c2c1=O)Nc1ccc(F)c(Cl)c1
CCOC(=O)c1c(C)oc2ncnc(Nc3cc(Cl)ccc3OC)c12
O=C(Nc1cc(Cl)cc(Cl)c1)c1cc(S(=O)(=O)NC2CCCC2)ccc1F
CCOc1ccc(CCNC(=O)c2cc3c(-c4ccccc4F)nn(C)c3s2)cc1
COc1ccc(C)cc1NC(=O)c1cc(S(=O)(=O)NC2CCCCCC2)ccc1F
CCOc1ccc(CNC(=O)CCCc2cn(C)c3ccccc23)cc1OC
CCc1ccc(NC(=O)c2ccc(F)c(S(=O)(=O)NCc3ccc(Cl)c(Cl)c3)c2)cc1
CCCCNC(=O)c1cc(-c2cccnc2)nc2ccc(S(=O)(=O)NCCCC)cc12
Cc1ccc2occ(CC(=O)N(Cc3ccc(Cl)cc3)Cc3ccco3)c2c1
COc1cc(Cl)c(C)cc1Nc1c2c(nc3ccccc13)CCC2
Cc1nn(C)c2c1c(-c1ccccc1)cc(=O)n2Cc1ccccc1C#N
CCOC(=O)c1cccc(NC(=O)c2cc3sccc3n2Cc2ccc(Cl)cc2)c1
Cc1ccc(Cl)cc1NC(=O)CCn1cnc2ccccc2c1=O
COc1ccccc1C1C(C(=O)Nc2ccccc2)=C(C)Nc2nc(-c3ccccc3)nn21 (stereo not given)
CCOC(=O)CN1C(=O)C(O)(CC(=O)c2cc(OC)ccc2OC)c2ccccc21 (stereo not given)
Cc1ccc(CNS(=O)(=O)c2cc(C(=O)Nc3cccc(C(F)(F)F)c3)ccc2F)cc1
CCc1cccc(NC(=O)Cn2c(=O)n(CCC(=O)NCc3ccccc3Cl)c(=O)c3sccc32)c1
COc1ccc(NC(=O)CSc2nc(-c3ccco3)cc(C(F)(F)F)n2)cc1Cl
Cc1cccc(C(=O)Nc2c(-c3ccc(F)cc3)nc3ccccn23)c1
COc1ccc(NC(=O)[C@H]2O[C@@H]3OC(C)(C)O[C@@H]3[C@H]3OC(C)(C)O[C@H]32)c(OC)c1
